Hit rate of the full screen: of about 5,500 compounds, about 2,000 (36%) were called active. Another 18% or so got no clear call; they are omitted. No stated cut-off is given here; in the data, active means normalized growth mostly below about 0.91 (no sharp cut-off); inconclusive means no clear call, values can overlap the other calls; inactive means mostly above about 0.92. Some of the results follow.
Experiment: chemical genetic growth profiling, strain panel (AID 1159580);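 further: tested at 20 µM; growth read once vehicle control cultures reached saturation at 30 °C; 1 = growth at the plate median or of vehicle wells; lower values mean less growth of the strain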
Settings: growth OD

Measured: normalized growth

COc1ccc(-c2oc3cc(O[C@H]4O[C@H](CO)[C@@H](O)[C@H](O)[C@H]4O)c(OC)c(O)c3c(=O)c2OC)cc1O
inactive: S. cerevisiae deletion strains, locus YAL013W, strain DEP1, hits give low values 1.02 | S. cerevisiae deletion strains, locus YAL021C, strain ccr4, hits give low values 1.01 | S. cerevisiae deletion strains, locus YAL026C, strain drs2, hits give low values 0.996 | S. cerevisiae deletion strains, locus YAL030W, strain snc1, hits give low values 1 | S. cerevisiae deletion strains, locus YBL061C, strain skt5, hits give low values 0.996 | S. cerevisiae deletion strains, locus YBR009C, strain hhf1, hits give low values 0.997 | S. cerevisiae deletion strains, locus YBR021W, strain FUR4, hits give low values 1 | S. cerevisiae deletion strains, locus YBR023C, strain chs3, hits give low values 0.992 | S. cerevisiae deletion strains, locus YBR171W, strain sec66, hits give low values 0.99 | S. cerevisiae deletion strains, locus YBR229C, strain ROT2, hits give low values 1 | S. cerevisiae deletion strains, locus YBR231C, strain swc5, hits give low values 0.99 | S. cerevisiae deletion strains, locus YBR279W, strain paf1, hits give low values 1 | S. cerevisiae deletion strains, locus YCL011C, strain gbp2, hits give low values 1 | S. cerevisiae deletion strains, locus YCL016C, strain dcc1, hits give low values 1 | S. cerevisiae deletion strains, locus YCL029C, strain bik1, hits give low values 0.969 | S. cerevisiae deletion strains, locus YCL061C, strain MRC1, hits give low values 0.998 | S. cerevisiae deletion strains, locus YCL069W, strain vba3, hits give low values 0.999 | S. cerevisiae deletion strains, locus YCR088W, strain abp1, hits give low values 0.996 | S. cerevisiae deletion strains, locus YDL005C, strain med2, hits give low values 1.01 | S. cerevisiae deletion strains, locus YDL035C, strain GPR1, hits give low values 0.991 | S. cerevisiae deletion strains, locus YDL040C, strain nat1, hits give low values 0.994 | S. cerevisiae deletion strains, locus YDL074C, strain BRE1, hits give low values 0.925 | S. cerevisiae deletion strains, locus YDL101C, strain DUN1, hits give low values 0.997 | S. cerevisiae deletion strains, locus YDL134C, strain PPH21, hits give low values 0.982 | S. cerevisiae deletion strains, locus YDL185W, strain tfp1, hits give low values 0.984 | S. cerevisiae deletion strains, locus YDL192W, strain arf1, hits give low values 0.961 | S. cerevisiae deletion strains, locus YDR001C, strain nth1, hits give low values 1 | S. cerevisiae deletion strains, locus YDR069C, strain doa4, hits give low values 1 | S. cerevisiae deletion strains, locus YDR101C, strain arx1, hits give low values 0.97 | S. cerevisiae deletion strains, locus YDR137W, strain rgp1, hits give low values 0.905 | S. cerevisiae deletion strains, locus YDR159W, strain sac3, hits give low values 1 | S. cerevisiae deletion strains, locus YDR162C, strain NBP2, hits give low values 0.983 | S. cerevisiae deletion strains, locus YDR195W, strain ref2 1.01 | S. cerevisiae deletion strains, locus YDR297W, strain sur2, hits give low values 0.989 | S. cerevisiae deletion strains, locus YDR318W, strain mcm21, hits give low values 0.962 | S. cerevisiae deletion strains, locus YDR334W, strain swr1, hits give low values 0.996 | S. cerevisiae deletion strains, locus YDR335W, strain msn5, hits give low values 1 | S. cerevisiae deletion strains, locus YDR388W, hits give low values 0.971 | S. cerevisiae deletion strains, locus YDR392W, strain spt3, hits give low values 0.897 | S. cerevisiae deletion strains, locus YDR502C, strain sam2, hits give low values 0.956 | S. cerevisiae deletion strains, locus YEL003W, strain gim4, hits give low values 0.996 | S. cerevisiae deletion strains, locus YEL037C, strain rad23, hits give low values 0.994 | S. cerevisiae deletion strains, locus YEL061C, strain CIN8 (second series), hits give low values 1 | S. cerevisiae deletion strains, locus YEL061C, strain CIN8, hits give low values 0.981 | S. cerevisiae deletion strains, locus YER015W, strain faa2, hits give low values 1.01 | S. cerevisiae deletion strains, locus YER016W, strain bim1, hits give low values 0.997 | S. cerevisiae deletion strains, locus YER110C, hits give low values 0.964 | S. cerevisiae deletion strains, locus YER111C, strain swi4, hits give low values 1 | S. cerevisiae deletion strains, locus YER155C, strain BEM2 (second series), hits give low values 0.998 | S. cerevisiae deletion strains, locus YER155C, strain BEM2, hits give low values 1.01 | S. cerevisiae deletion strains, locus YER167W, strain BCK2, hits give low values 0.999 | S. cerevisiae deletion strains, locus YFR010W, strain ubp6, hits give low values 1 | S. cerevisiae deletion strains, locus YGL078C, strain dbp3, hits give low values 0.975 | S. cerevisiae deletion strains, locus YGL086W, strain mad1, hits give low values 0.97 | S. cerevisiae deletion strains, locus YGL167C, strain pmr1, hits give low values 0.994 | S. cerevisiae deletion strains, locus YGL173C, strain kem1, hits give low values 0.989 | S. cerevisiae deletion strains, locus YGL227W, strain vid30, hits give low values 0.996 | S. cerevisiae deletion strains, locus YGL240W, strain doc1, hits give low values 1.01 | S. cerevisiae deletion strains, locus YGL248W, strain PDE1, hits give low values 0.984 | S. cerevisiae deletion strains, locus YGL253W, strain hxk2, hits give low values 1 | S. cerevisiae deletion strains, locus YGR078C, strain PAC10, hits give low values 0.959 | S. cerevisiae deletion strains, locus YGR135W, strain pre9, hits give low values 0.949 | S. cerevisiae deletion strains, locus YGR229C, strain SMI1, hits give low values 0.956 | S. cerevisiae deletion strains, locus YGR252W, strain gcn5, hits give low values 0.891 | S. cerevisiae deletion strains, locus YHR013C, strain ard1, hits give low values 1.01 | S. cerevisiae deletion strains, locus YHR027C, strain rpn1, hits give low values 1.01 | S. cerevisiae deletion strains, locus YHR030C, strain SLT2, hits give low values 1 | S. cerevisiae deletion strains, locus YHR079C, strain IRE1 (second series), hits give low values 0.99 | S. cerevisiae deletion strains, locus YHR094C, strain hxt1, hits give low values 0.981 | S. cerevisiae deletion strains, locus YHR129C, strain ARP1, hits give low values 0.969 | S. cerevisiae deletion strains, locus YHR142W, strain chs7, hits give low values 0.985 | S. cerevisiae deletion strains, locus YHR200W, strain rpn10, hits give low values 0.953 | S. cerevisiae deletion strains, locus YIL066C, strain RNR3, hits give low values 0.98 | S. cerevisiae deletion strains, locus YIL073C, strain SPO22, hits give low values 0.971 | S. cerevisiae deletion strains, locus YIL125W, strain kgd1, hits give low values 0.981 | S. cerevisiae deletion strains, locus YIR030C, strain dcg1, hits give low values 0.982 | S. cerevisiae deletion strains, locus YJL092W, strain hpr5, hits give low values 1 | S. cerevisiae deletion strains, locus YJL095W, strain BCK1 (second series), hits give low values 0.992 | S. cerevisiae deletion strains, locus YJL095W, strain BCK1, hits give low values 0.916 | S. cerevisiae deletion strains, locus YJL115W, strain asf1, hits give low values 1 | S. cerevisiae deletion strains, locus YJL129C, strain trk1, hits give low values 0.935 | S. cerevisiae deletion strains, locus YJL134W, strain LCB3, hits give low values 0.995 | S. cerevisiae deletion strains, locus YJL154C, strain vps35, hits give low values 1.01 | S. cerevisiae deletion strains, locus YJL164C, strain tpk1, hits give low values 0.992 | S. cerevisiae deletion strains, locus YJL166W, strain qcr8, hits give low values 1 | S. cerevisiae deletion strains, locus YJL168C, strain set2, hits give low values 0.977 | S. cerevisiae deletion strains, locus YJL187C, strain SWE1 (second series), hits give low values 0.965 | S. cerevisiae deletion strains, locus YJL187C, strain SWE1, hits give low values 1.01 | S. cerevisiae deletion strains, locus YJR043C, strain POL32, hits give low values 0.982 | S. cerevisiae deletion strains, locus YKL009W, strain mrt4, hits give low values 0.965 | S. cerevisiae deletion strains, locus YKL068W, hits give low values 0.99 | S. cerevisiae deletion strains, locus YKL085W, strain MDH1 (second series), hits give low values 0.994 | S. cerevisiae deletion strains, locus YKL085W, strain MDH1, hits give low values 0.994 | S. cerevisiae deletion strains, locus YKL160W, strain elf1, hits give low values 0.992 | S. cerevisiae deletion strains, locus YKR001C, strain vps1, hits give low values 1 | S. cerevisiae deletion strains, locus YKR026C, strain gcn3, hits give low values 0.995 | S. cerevisiae deletion strains, locus YKR091W, strain srl3, hits give low values 1 | S. cerevisiae deletion strains, locus YLL001W, strain dnm1, hits give low values 0.994 | S. cerevisiae deletion strains, locus YLL026W, hits give low values 0.995 | S. cerevisiae deletion strains, locus YLL041C, strain sdh2, hits give low values 1 | S. cerevisiae deletion strains, locus YLR027C, strain aat2, hits give low values 1.01 | S. cerevisiae deletion strains, locus YLR039C, strain RIC1, hits give low values 0.989 | S. cerevisiae deletion strains, locus YLR058C, strain SHM2, hits give low values 0.989 | S. cerevisiae deletion strains, locus YLR102C, strain apc9, hits give low values 0.968 | S. cerevisiae deletion strains, locus YLR221C, strain rsa3, hits give low values 0.997 | S. cerevisiae deletion strains, locus YLR258W, strain gsy2, hits give low values 1 | S. cerevisiae deletion strains, locus YLR262C, strain YPT6 (second series), hits give low values 0.951 | S. cerevisiae deletion strains, locus YLR262C, strain YPT6, hits give low values 0.979 | S. cerevisiae deletion strains, locus YLR268W, strain sec22, hits give low values 0.955 | S. cerevisiae deletion strains, locus YLR320W, strain mms22, hits give low values 0.993 | S. cerevisiae deletion strains, locus YLR330W, strain CHS5, hits give low values 1.01 | S. cerevisiae deletion strains, locus YLR342W, strain FKS1 (second series), hits give low values 0.983 | S. cerevisiae deletion strains, locus YLR342W, strain FKS1, hits give low values 0.995 | S. cerevisiae deletion strains, locus YLR357W, strain rsc2, hits give low values 0.985 | S. cerevisiae deletion strains, locus YLR370C, strain arc18, hits give low values 0.989 | S. cerevisiae deletion strains, locus YLR371W, strain rom2, hits give low values 0.979 | S. cerevisiae deletion strains, locus YLR384C, strain iki3, hits give low values 1.01 | S. cerevisiae deletion strains, locus YLR418C, strain cdc73, hits give low values 0.877 | S. cerevisiae deletion strains, locus YML016C, strain PPZ1, hits give low values 0.994 | S. cerevisiae deletion strains, locus YML032C, strain rad52, hits give low values 0.969 | S. cerevisiae deletion strains, locus YML120C, strain ndi1, hits give low values 0.998 | S. cerevisiae deletion strains, locus YML124C, strain tub3, hits give low values 0.981 | S. cerevisiae deletion strains, locus YMR058W, strain fet3, hits give low values 0.998 | S. cerevisiae deletion strains, locus YMR078C, strain ctf18, hits give low values 0.976 | S. cerevisiae deletion strains, locus YMR125W, strain sto1, hits give low values 0.995 | S. cerevisiae deletion strains, locus YMR129W, hits give low values 0.998 | S. cerevisiae deletion strains, locus YMR205C, strain PFK2, hits give low values 0.981 | S. cerevisiae deletion strains, locus YMR223W, strain ubp8, hits give low values 0.977 | S. cerevisiae deletion strains, locus YMR231W, strain pep5, hits give low values 0.995 | S. cerevisiae deletion strains, locus YMR307W, strain GAS1, hits give low values 0.92 | S. cerevisiae deletion strains, locus YNL067W, strain RPL9B, hits give low values 0.98 | S. cerevisiae deletion strains, locus YNL071W, strain lat1, hits give low values 1.01 | S. cerevisiae deletion strains, locus YNL209W, strain ssb2, hits give low values 0.998 | S. cerevisiae deletion strains, locus YNL233W, strain BNI4, hits give low values 0.977 | S. cerevisiae deletion strains, locus YNL248C, strain rpa49, hits give low values 1 | S. cerevisiae deletion strains, locus YNL250W, strain rad50, hits give low values 0.974 | S. cerevisiae deletion strains, locus YNL271C, strain bni1, hits give low values 0.978 | S. cerevisiae deletion strains, locus YNL298W, strain CLA4, hits give low values 0.963 | S. cerevisiae deletion strains, locus YNL307C, strain MCK1, hits give low values 0.928 | S. cerevisiae deletion strains, locus YNL322C, strain KRE1 (second series), hits give low values 0.999 | S. cerevisiae deletion strains, locus YNL322C, strain KRE1, hits give low values 0.985 | S. cerevisiae deletion strains, locus YNR049C, strain mso1, hits give low values 1 | S. cerevisiae deletion strains, locus YNR052C, strain pop2, hits give low values 0.948 | S. cerevisiae deletion strains, locus YOL012C, strain htz1 0.832 | S. cerevisiae deletion strains, locus YOL147C, strain pex11, hits give low values 0.962 | S. cerevisiae deletion strains, locus YOR001W, strain rrp6, hits give low values 1.02 | S. cerevisiae deletion strains, locus YOR061W, strain CKA2, hits give low values 0.993 | S. cerevisiae deletion strains, locus YOR069W, strain VPS5, hits give low values 0.997 | S. cerevisiae deletion strains, locus YOR070C, strain gyp1, hits give low values 1.02 | S. cerevisiae deletion strains, locus YOR080W, strain dia2, hits give low values 0.999 | S. cerevisiae deletion strains, locus YOR083W, strain WHI5, hits give low values 1 | S. cerevisiae deletion strains, locus YOR106W, strain vam3, hits give low values 1 | S. cerevisiae deletion strains, locus YOR136W, strain idh2, hits give low values 0.986 | S. cerevisiae deletion strains, locus YOR144C, strain elg1, hits give low values 0.968 | S. cerevisiae deletion strains, locus YOR184W, strain ser1, hits give low values 0.944 | S. cerevisiae deletion strains, locus YOR265W, strain rbl2, hits give low values 0.993 | S. cerevisiae deletion strains, locus YOR270C, strain vph1, hits give low values 0.987 | S. cerevisiae deletion strains, locus YOR290C, strain snf2, hits give low values 0.984 | S. cerevisiae deletion strains, locus YOR316C, strain cot1, hits give low values 0.974 | S. cerevisiae deletion strains, locus YPL051W, strain arl3, hits give low values 0.998 | S. cerevisiae deletion strains, locus YPL078C, strain atp4, hits give low values 1.01 | S. cerevisiae deletion strains, locus YPL106C, strain sse1, hits give low values 0.995 | S. cerevisiae deletion strains, locus YPL240C, strain hsp82, hits give low values 1 | S. cerevisiae deletion strains, locus YPR119W, strain clb2, hits give low values 0.978 | S. cerevisiae deletion strains, locus YPR141C, strain kar3, hits give low values 0.977 | S. cerevisiae deletion strains, locus YPR163C, strain tif3, hits give low values 0.933 | S. cerevisiae deletion strains, locus YPR167C, strain met16, hits give low values 0.978 | S. cerevisiae deletion strains, strain wtn01, hits give low values 0.971 | S. cerevisiae strains, strain wild type, hits give low values 0.993

From PubChem BioAssay AID1159580 (chemical genetic matrix, 2015)
